In the library only some 21% were active in any assay of this set; here they are far more common.
Pf growth 48h: P. falciparum growth inhibition at 48 hours (one generation). P. falciparum luciferase growth in erythrocytes, 48 h. Potency, µM (top dose mostly 28.7 µM), for inactives: at the top dose activity change, negative = inhibition, usual class: inhibitors. 310,000 tested, 5.9% active. AID 504832; further: potency means the concentration at half of the fitted maximal effect; on the % scale 0 is the no-effect control and ±100 the full control effect
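Compounds are pin-transferred into medium, infected erythrocytes (2% hematocrit, 0.1% parasitemia final) are added, and plates sit one parasite generation at 37 C in 5% CO2. Detection reagent is then added and luminescence measured.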
Shiga inhibitor: inhibitors of Shiga toxin in Vero cells | Vero cells, Shiga toxin protein synthesis inhibition reporter | inhibition, % at 38.7 µM | 290,000 tested, 9.2% active | AID 2315; in the data active means inhibition mostly above about 28%, no sharp cut-off; inactive means mostly below about 43%; further: 0% is about no effect
CHX counter: counter-screen hit for Shiga toxin inhibitors, cycloheximide; cell reporter, cycloheximide protein synthesis inhibition counterscreen; max response, %; 300,000 tested, 12% active; in the data active means max response mostly above about 13%, no sharp cut-off; inactive means mostly below about 14%; further: read at 38.3 µM for the half of the compounds with a filed dose; 0% is about no effect
Pf growth 96h: P. falciparum growth inhibition at 96 hours; P. falciparum luciferase reporter growth, 96 h; Potency, µM (series often up to 28.7 µM), inactives show at the highest dose activity change, negative = inhibition, most hits filed as inhibitors; 320,000 tested, 6.9% active; further: potency means the concentration at half of the fitted maximal effect; on the % scale 0 is the no-effect control and ±100 the full control effect
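Cell-based qHTS: luciferase-tagged P. falciparum in erythrocytes (2% hematocrit, 0.05% parasitemia final) incubated with compounds for 96 hours, 37 C, 5% CO2; luciferase detection reagent then added and luminescence measured.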
NS1 inh: influenza NS1 inhibition; Potency, µM (top dose mostly 46.1 µM), for inactives: at the highest dose activity, positive = more growth; AID 2326; 270,000 tested, 0.4% active; calls by dose curve; further: potency means the concentration at half of the fitted maximal effect; actives are rising curves; nearly all actives have a fitted effect of over 50% in size
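S. cerevisiae expressing influenza A NS1, grown in glucose, washed, then diluted 1:100 into pH 6.0 -URA galactose medium with 23 nl compound. Growth recovery read as OD600; NS1-free strain serves as control.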
An asterisk follows results filed as active; [ ] = remark or other dose. Unless noted, the call rests on the fitted dose curve; in most records, active means well fitted inhibition curve with a large enough effect; inconclusive means small, poorly fitted or top-dose-only effect, or another doubt; inactive means no such curve, though single readings can be large or run the other way.

For c1ccc(C2(c3ccccc3)CC2C2=NCCN2)cc1 (stereo unspecified) the results were Pf growth 48h inconclusive and Pf growth 96h 13µM*.
`CSc1ccc(C(=S)N2CCN(C(c3ccccc3)c3ccccc3)CC2)cc1` gave Shiga inhibitor 13, CHX counter 1, Pf growth 96h 5.2µM* and NS1 inh 19%.
Screening COC(=O)c1ccccc1NC(=O)CCCn1nc(C)c2c(C)n(-c3ccccc3)nc2c1=O returned Pf growth 48h inconclusive, Shiga inhibitor -2, CHX counter -3, Pf growth 96h 15µM* and NS1 inh 25%.
COC(=O)c1nnn(-c2nonc2N)c1COc1ccc(C=O)cc1OC was read as Pf growth 48h -1%, Shiga inhibitor -9, CHX counter 1, Pf growth 96h 43% and NS1 inh inconclusive.
Cc1cc(OCC(=O)N2CCCC2)ccc1Cl was read as Pf growth 48h 123%, Shiga inhibitor 52*, CHX counter 23*, Pf growth 96h -2% and NS1 inh -5%.
`O=c1cc(-c2ccccc2Cl)oc2ccc([N+](=O)[O-])c(O)c12` gave Pf growth 48h 0%, Shiga inhibitor 12, CHX counter -1, Pf growth 96h inconclusive and NS1 inh -20%.
Screening COc1ccc(C(=O)c2ccccc2)cc1 returned Pf growth 48h 48%, Shiga inhibitor 45, CHX counter 31* and Pf growth 96h inconclusive.
O=C(O)c1ccc2c(c1)ncn2C1CCCCC1 was read as Pf growth 48h inconclusive, Shiga inhibitor -2, CHX counter -4, Pf growth 96h 26% and NS1 inh 4%.
`Cc1[nH]nc(SCC(=O)NCc2ccccc2)c1[N+](=O)[O-]` gave Pf growth 48h 1%, Shiga inhibitor -5, CHX counter -1, Pf growth 96h 0% and NS1 inh 2%.
`O=C(NCCc1ccccc1)C(=O)c1c(-c2ccccc2)[nH]c2ccccc12` gave Pf growth 48h -29%, Shiga inhibitor -17, CHX counter -3, Pf growth 96h 5.2µM* and NS1 inh -6%.
CN(C)CCN(C(=O)c1ccc(S(=O)(=O)N2CCc3ccccc32)cc1)c1nc2ccc(F)cc2s1 was read as Pf growth 48h 28%, Shiga inhibitor 79*, CHX counter 16, Pf growth 96h 30% and NS1 inh 13%.
For CCC(=O)Nc1ccc(C(=O)CSc2nc3ccccc3cc2CC)cc1 the results were Pf growth 48h inconclusive, Shiga inhibitor 1, CHX counter -1, Pf growth 96h -2% and NS1 inh -1%.
O=C(CN1CCN(c2ccccn2)CC1)Nc1cc(C(F)(F)F)ccc1Cl was read as Pf growth 48h 9.3µM*, Shiga inhibitor -11, CHX counter 1 and NS1 inh -30%.
For O=C(NC1CCCCC1)c1cc2ccccc2cc1O the results were Pf growth 48h 5.2µM*, Shiga inhibitor 34*, CHX counter 24*, Pf growth 96h 1.9µM* and NS1 inh -8%.
O=C(Cn1c(=O)cnc2ccccc21)NNC(=O)c1ccccc1Cl was read as Pf growth 48h 14% and Pf growth 96h 19%.
Screening Cc1ccsc1C(=O)Nc1cccc(S(=O)(=O)N(C)C)c1 returned Pf growth 48h 10%, Shiga inhibitor -6, CHX counter -4, Pf growth 96h inconclusive and NS1 inh -1%.
Screening CC(C)C(NC(=O)c1ccccc1F)C(=O)Nc1ccc2c(c1)OCO2 (stereo unspecified) returned Pf growth 48h -3%, Shiga inhibitor 27, CHX counter 1 and Pf growth 96h -23%.
COc1ccc(Cl)cc1NC(=O)c1cccnc1 was read as Shiga inhibitor -9, CHX counter -2, Pf growth 96h 0% and NS1 inh -45%.
For Cc1ccc(-n2ncc3c2ncn2c(C)nnc32)cc1C the results were Pf growth 48h 161%, Shiga inhibitor 63*, CHX counter 30*, Pf growth 96h inconclusive and NS1 inh -10%.
For COc1ccc(OCCSc2nnc3sc4ccccc4n23)cc1 the results were Pf growth 48h inconclusive, Shiga inhibitor 67, CHX counter 60* and NS1 inh -82%.
CCCCCCc1c(C)c2ccc(OCC(=O)N3CCC[C@H]3C(=O)O)c(C)c2oc1=O was read as Pf growth 48h inconclusive, Shiga inhibitor 0, CHX counter -3, Pf growth 96h inconclusive and NS1 inh 25%.
`CC(=O)C1=C(O)C(=O)N(c2cc(C(C)(C)C)on2)C1c1ccc(C(C)C)cc1` (stereo unspecified) gave Pf growth 48h -16%, Shiga inhibitor -1, CHX counter 14, Pf growth 96h 13µM* and NS1 inh inconclusive.
Screening O=C(CCNC(=O)N1CC(=O)Nc2ccccc21)Nc1ccc(F)c(Cl)c1 returned Pf growth 48h 6%, Shiga inhibitor -4, CHX counter 1, Pf growth 96h -29% and NS1 inh 5%.
Screening Cc1cc(=O)[nH]c2n[nH]c(-c3ccccc3)c12 returned Pf growth 48h 37%, Shiga inhibitor 37, CHX counter 15* and NS1 inh 1%.
`CSCCC(=O)Nc1ccc(C(C)=O)cc1` gave Pf growth 48h 83%, Shiga inhibitor 114, CHX counter 27*, Pf growth 96h 104% and NS1 inh 0%.
`COC(=O)CN1C(c2cccc(Cl)c2)=Nc2ccc(Cl)cc2C1c1ccccc1` (stereo unspecified) gave Pf growth 48h 2.3µM*, Shiga inhibitor 23, CHX counter -1, Pf growth 96h 1.7µM* and NS1 inh -39%.
For CCn1c(C(=O)N2CCc3ccccc3C2)cc2oc3ccccc3c21 the results were Pf growth 48h 6%, Shiga inhibitor 7, CHX counter 6, Pf growth 96h 211% and NS1 inh 9%.
CCOC(=O)CCc1c(C)c2ccc(OCC(=O)OC(C)C)cc2oc1=O was read as Pf growth 48h 10%, Shiga inhibitor active, CHX counter 34*, Pf growth 96h 35% and NS1 inh -49%.
For COc1ccc(Br)cc1CN(C)C(=O)Cc1ccc(OC)c(S(=O)(=O)N2CCOCC2)c1 the results were Pf growth 48h inconclusive and Pf growth 96h 6.6µM*.
Cc1cccc(C(=O)N[C@H](C(=O)OCC(=O)NC2CCS(=O)(=O)C2)C(C)C)c1 (stereo partly specified) was read as Pf growth 48h 10%, Shiga inhibitor 5, CHX counter 3, Pf growth 96h 36% and NS1 inh 7%.
Screening Cc1cc(C(=O)NC2=NCCS2)cs1 returned Pf growth 48h inactive, Shiga inhibitor 66*, CHX counter 41*, Pf growth 96h 15% and NS1 inh 11%.
`Cc1sc(NC(=O)CN2CCN(c3ccccn3)CC2)c(C#N)c1C` gave Pf growth 48h -9%, Shiga inhibitor 2, CHX counter -1, Pf growth 96h inconclusive and NS1 inh -10%.
CNC(=O)[C@@]1(C)C=C[C@@H](Cc2ccccc2)N1C(=O)OC was read as Pf growth 48h 32%, Shiga inhibitor 50, CHX counter 22*, Pf growth 96h -23% and NS1 inh -5%.
For O=c1[nH]c2cc(Cl)c(O)cc2o1 the results were Shiga inhibitor 10 and CHX counter -1.
